Laboratory results: the supplement of paper PMC4022240
± gives the standard deviation.

T1: HaloTag-ATRX ADD domain (163-292)
T1 chain: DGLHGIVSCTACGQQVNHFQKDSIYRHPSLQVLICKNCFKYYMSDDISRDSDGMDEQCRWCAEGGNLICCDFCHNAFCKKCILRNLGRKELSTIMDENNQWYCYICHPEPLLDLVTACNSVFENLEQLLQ


Target: T1, HaloTag-ATRX ADD domain (163-292)
Assay: peptide microarray binding signal (635 nm), min-max normalized on array (fraction of array maximum); higher = stronger binding
Details: peptide region: Unmod H2B variant; binder concentration: 50 nM
Method in brief: (§1)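 Two probe formats were used for 1 h at 4°C: biotin-labelled HaloTag reader fusions (10 nM to 1 μM) with streptavidin-Alexa Fluor 647, and rabbit histone antibodies (1:10,000 to 1:2,000) with anti-rabbit Alexa 647. Both were applied to nitrocellulose arrays of histone 13-mer peptide–cellulose conjugates printed in triplicate with a Cy3 tracer and blocked overnight at 4°C. Signal was read at 635 nm and misprints at 532 nm on an Axon GenePix 4000B. Binding signal is expressed as the triplicate-spot mean intensity, min-max scaled for each library.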

Binder | peptide microarray binding signal
PELAKSAPAPKKG [Unmod H2B variant P E L A K S A P A P K K G] | 0.00618 ± 0.00062
ISKKGFKKAVVKT [Unmod H2B variant I S K K G F K K A V V K T] | 0.00683 ± 0.00024

Same assay, conditions: peptide region: Unmod H2B variant; binder concentration: 500 nM

Binder | peptide microarray binding signal
PELAKSAPAPKKG [Unmod H2B variant P E L A K S A P A P K K G] | 0.0121 ± 0.001
ISKKGFKKAVVKT [Unmod H2B variant I S K K G F K K A V V K T] | 0.0118 ± 0.00025

target: HaloTag-ING2 PHD (mouse Ing2 200-280); assay: as above; details: peptide region: Unmod H2B variant; binder concentration: 10 nM
Method in brief: as §1

Binder | peptide microarray binding signal
PELAKSAPAPKKG [Unmod H2B variant P E L A K S A P A P K K G] | 0.0037 ± 8.6e-05
ISKKGFKKAVVKT [Unmod H2B variant I S K K G F K K A V V K T] | 0.00227 ± 7.3e-05

same assay, conditions: peptide region: Unmod H2B variant; binder concentration: 100 nM

Binder | peptide microarray binding signal
PELAKSAPAPKKG [Unmod H2B variant P E L A K S A P A P K K G] | 0.0085 ± 0.0029
ISKKGFKKAVVKT [Unmod H2B variant I S K K G F K K A V V K T] | 0.00602 ± 0.00021

target: anti-H3K4me3 antibody ab8580; assay: as above; details: peptide region: Unmod H2B variant; binder concentration: 1:2,000 dilution
Method in brief: as §1

Binder | peptide microarray binding signal
PELAKSAPAPKKG [Unmod H2B variant P E L A K S A P A P K K G] | 0.0013 ± 0.00034
ISKKGFKKAVVKT [Unmod H2B variant I S K K G F K K A V V K T] | 0.00051 ± 8.6e-06

same assay, conditions: peptide region: Unmod H2B variant; binder concentration: 1:10,000 dilution

Binder | peptide microarray binding signal
PELAKSAPAPKKG [Unmod H2B variant P E L A K S A P A P K K G] | 0.0028 ± 0.00029
ISKKGFKKAVVKT [Unmod H2B variant I S K K G F K K A V V K T] | 0.000685 ± 7.2e-06

target: anti-H3K9me3 antibody ab8898; assay: as above; details: peptide region: Unmod H2B variant; binder concentration: 1:2,000 dilution
Method in brief: as §1

Binder | peptide microarray binding signal
PELAKSAPAPKKG [Unmod H2B variant P E L A K S A P A P K K G] | 0.000951 ± 7.1e-05
ISKKGFKKAVVKT [Unmod H2B variant I S K K G F K K A V V K T] | 0.000257 ± 2.7e-06

same assay, conditions: peptide region: Unmod H2B variant; binder concentration: 1:10,000 dilution

Binder | peptide microarray binding signal
PELAKSAPAPKKG [Unmod H2B variant P E L A K S A P A P K K G] | 0.00133 ± 8.2e-05
ISKKGFKKAVVKT [Unmod H2B variant I S K K G F K K A V V K T] | 0.000461

Target: T1, HaloTag-ATRX ADD domain (163-292)
Assay: as above
Details: peptide region: Unmod H2A variant; binder concentration: 50 nM
Method in brief: as §1

Binder | peptide microarray binding signal
RNDEELNKLLGKV [Unmod H2A variant R N D E E L N K L L G K V] | 0.0192 ± 0.00022
DNKKTRIIPRHLQ [Unmod H2A variant D N K K T R I I P R H L Q] | 0.0223 ± 0.0044
LNKLLGGVTIAQG [Unmod H2A variant L N K L L G G V T I A Q G] | 0.027 ± 0.0084

Same assay, conditions: peptide region: Unmod H2A variant; binder concentration: 500 nM

Binder | peptide microarray binding signal
RNDEELNKLLGKV [Unmod H2A variant R N D E E L N K L L G K V] | 0.024 ± 0.0011
DNKKTRIIPRHLQ [Unmod H2A variant D N K K T R I I P R H L Q] | 0.0112 ± 0.0059
LNKLLGGVTIAQG [Unmod H2A variant L N K L L G G V T I A Q G] | 0.0141 ± 0.0028

target: HaloTag-ING2 PHD (mouse Ing2 200-280); assay: as above; details: peptide region: Unmod H2A variant; binder concentration: 10 nM
Method in brief: as §1

Binder | peptide microarray binding signal
RNDEELNKLLGKV [Unmod H2A variant R N D E E L N K L L G K V] | 0.00513 ± 0.00017
DNKKTRIIPRHLQ [Unmod H2A variant D N K K T R I I P R H L Q] | 0.00245 ± 9.1e-05
LNKLLGGVTIAQG [Unmod H2A variant L N K L L G G V T I A Q G] | 0.00615 ± 0.00035

same assay, conditions: peptide region: Unmod H2A variant; binder concentration: 100 nM

Binder | peptide microarray binding signal
RNDEELNKLLGKV [Unmod H2A variant R N D E E L N K L L G K V] | 0.00907 ± 0.002
DNKKTRIIPRHLQ [Unmod H2A variant D N K K T R I I P R H L Q] | 0.0078 ± 0.0012
LNKLLGGVTIAQG [Unmod H2A variant L N K L L G G V T I A Q G] | 0.0259 ± 0.0025

target: anti-H3K4me3 antibody ab8580; assay: as above; details: peptide region: Unmod H2A variant; binder concentration: 1:2,000 dilution
Method in brief: as §1

Binder | peptide microarray binding signal
RNDEELNKLLGKV [Unmod H2A variant R N D E E L N K L L G K V] | 0.00181 ± 0.00069
DNKKTRIIPRHLQ [Unmod H2A variant D N K K T R I I P R H L Q] | 0.000472 ± 9.6e-05
LNKLLGGVTIAQG [Unmod H2A variant L N K L L G G V T I A Q G] | 0.00748 ± 0.0012

same assay, conditions: peptide region: Unmod H2A variant; binder concentration: 1:10,000 dilution

Binder | peptide microarray binding signal
RNDEELNKLLGKV [Unmod H2A variant R N D E E L N K L L G K V] | 0.00217 ± 3.9e-05
DNKKTRIIPRHLQ [Unmod H2A variant D N K K T R I I P R H L Q] | 0.00183 ± 0.00033
LNKLLGGVTIAQG [Unmod H2A variant L N K L L G G V T I A Q G] | 0.00177 ± 0.0002

target: anti-H3K9me3 antibody ab8898; assay: as above; details: peptide region: Unmod H2A variant; binder concentration: 1:2,000 dilution
Method in brief: as §1

Binder | peptide microarray binding signal
RNDEELNKLLGKV [Unmod H2A variant R N D E E L N K L L G K V] | 0.00159 ± 3.2e-05
DNKKTRIIPRHLQ [Unmod H2A variant D N K K T R I I P R H L Q] | 0.000317 ± 2.5e-05
LNKLLGGVTIAQG [Unmod H2A variant L N K L L G G V T I A Q G] | 0.0011 ± 4.3e-05

same assay, conditions: peptide region: Unmod H2A variant; binder concentration: 1:10,000 dilution

Binder | peptide microarray binding signal
RNDEELNKLLGKV [Unmod H2A variant R N D E E L N K L L G K V] | 0.001787 ± 1.7e-05
DNKKTRIIPRHLQ [Unmod H2A variant D N K K T R I I P R H L Q] | 0.000923 ± 7.7e-05
LNKLLGGVTIAQG [Unmod H2A variant L N K L L G G V T I A Q G] | 0.00138 ± 3.6e-05
